Screens as filed in PubChem BioAssay.
Compounds with a hit are over-represented: about 12% of the library has one in this group of screens.
G9a inh: qHTS Assay for Inhibitors of Histone Lysine Methyltransferase G9a; Histone-lysine N-methyltransferase EHMT2 (Homo sapiens), Q96KQ7; G9a H3K9 monomethylation, AlphaScreen, 2 h; Potency, µM (titrated, usually from 102 µM), most hits filed as inhibitors; actives 8.8% (n = 350,000); AID 504332, 2011; also: nearly all actives have a fitted effect of over 75% in size
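Chemiluminescent proximity detection of H3K9 monomethylation, read after 10 min bead incubation in the dark. Reaction: 20 nM G9a, 500 nM biotin-H3K9 peptide, 20 uM SAM cofactor, 2 h, room temperature, following 15 min enzyme-compound preincubation.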
Sfp PPTase inh: qHTS Assay for Inhibitors of Bacillus subtilis Sfp phosphopantetheinyl transferase (PPTase). AID 1490, 2009. Potency, µM, most hits filed as inhibitors. Biochemical Sfp PPTase activity, qHTS. 4'-phosphopantetheinyl transferase ffp (Bacillus subtilis), Q9F4F7. actives 3.5% (n = 310,000);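 also: the enzyme is Sfp with the accession as filed and its product quenches rhodamine fluorescence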
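Buffer: 50 mM Hepes-Na pH 7.6, 10 mM MgCl2, 0.01% Nonidet P-40, 0.01% BSA. Enzyme 15 nM, pre-exposed to compound 15 min; substrates then added and fluorescence change tracked over 30 min.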
BAZ2B inh: qHTS Assay for Inhibitors of BAZ2B; AlphaScreen BAZ2B-H3K14Ac peptide displacement; actives 4.4% (n = 360,000); Bromodomain adjacent to zinc finger domain protein 2B (Homo sapiens), Q9UIF8; Potency, µM (titrated, usually from 114 µM), usual class: inhibitors; AID 504333, 2011; also: nearly all actives have a fitted effect of over 60% in size
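BAZ2B (50 nM) with biotin-H3(5-23)K14Ac peptide (50 nM) in PBS pH 7.4, 0.01% Tween-20, preformed 30 min, then compound 30 min at room temperature; top concentration 110uM. AlphaScreen streptavidin donor/nickel chelate acceptor beads (10 ug/mL final), 20 min dark, signal read.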
HP1b binding inh: HTS for Inhibitors of HP1-beta Chromodomain Interactions with Methylated Histone Tails | AlphaScreen HP1-beta / biotin-H3K9me3 peptide binding | Potency, µM (top dose mostly 114 µM), most hits filed as inhibitors | actives 0.56% (n = 390,000) | AID 540317, 2011; also: nearly all actives have a fitted effect of over 70% in size
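AlphaScreen: HP1-beta (50 nM) preformed 30 min with biotin-H3(1-18)K9me3 peptide (50 nM) in PBS pH 7.4, 0.01% Tween-20. Compound added for 30 min at RT, then streptavidin donor/nickel chelate acceptor beads (10 ug/mL) for 30 min.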
JMJD2A Tudor: qHTS Assay for Inhibitors of JMJD2A-Tudor Domain | AlphaScreen JMJD2A-Tudor / H3K4me3 peptide binding | actives 4.4% (n = 390,000) | Lysine-specific demethylase 4A (Homo sapiens), O75164 | Potency, µM (highest dose often 114 µM), hits mostly inhibitors; also: nearly all actives have a fitted effect of over 50% in size
L3MBTL1 block: qHTS Assay for the Inhibitors of L3MBTL1. Lethal(3)malignant brain tumor-like protein 1 (Homo sapiens), Q9Y468. AlphaScreen L3MBTL1–H3K9me1 peptide binding. Potency, µM (titrated, usually from 57.1 µM), actives largely listed as inhibitors. actives 0.66% (n = 230,000); also: nearly all actives have a fitted effect of over 60% in size
Target sequence (Q9Y468 whole entry, looked up): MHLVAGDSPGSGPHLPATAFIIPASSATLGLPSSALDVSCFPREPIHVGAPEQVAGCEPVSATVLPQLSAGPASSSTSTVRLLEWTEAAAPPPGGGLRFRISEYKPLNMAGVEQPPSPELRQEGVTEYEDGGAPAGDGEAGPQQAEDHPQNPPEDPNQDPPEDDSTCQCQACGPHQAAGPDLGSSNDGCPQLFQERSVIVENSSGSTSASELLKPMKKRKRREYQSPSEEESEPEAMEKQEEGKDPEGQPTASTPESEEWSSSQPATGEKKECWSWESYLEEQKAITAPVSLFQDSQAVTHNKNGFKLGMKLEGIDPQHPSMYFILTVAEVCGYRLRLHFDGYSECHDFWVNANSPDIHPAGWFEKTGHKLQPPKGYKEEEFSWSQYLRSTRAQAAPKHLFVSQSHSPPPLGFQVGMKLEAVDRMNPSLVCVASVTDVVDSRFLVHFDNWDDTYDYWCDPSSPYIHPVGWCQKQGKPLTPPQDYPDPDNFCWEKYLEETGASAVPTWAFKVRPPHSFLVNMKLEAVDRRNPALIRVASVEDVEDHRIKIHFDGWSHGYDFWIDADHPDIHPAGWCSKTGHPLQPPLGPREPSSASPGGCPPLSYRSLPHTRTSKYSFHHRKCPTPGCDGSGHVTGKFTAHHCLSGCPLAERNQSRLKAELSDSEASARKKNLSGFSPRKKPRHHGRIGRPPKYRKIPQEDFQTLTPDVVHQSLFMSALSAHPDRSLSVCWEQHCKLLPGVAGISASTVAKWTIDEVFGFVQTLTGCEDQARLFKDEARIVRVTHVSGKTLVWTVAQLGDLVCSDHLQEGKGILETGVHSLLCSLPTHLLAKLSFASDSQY
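AlphaScreen proximity signal between nickel-chelate acceptor and streptavidin donor beads (final 10 ug/mL) reports binding of 50 nM L3MBTL1 to 75 nM biotin-H3 K9me1 peptide; complex incubated with compounds 30 min at room temperature; cefsulodin titration as control.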
Hits are given with their value; 0 = inactive; ? = inconclusive; - = no result given; ! = a repeat was not active; [ ] = remark or other dose. Calls follow the shape of the dose curve; as a rule, active = well fitted curve in the direction sought with a large enough effect; inconclusive = small, poorly fitted or top-dose-only effect, or another doubt; inactive = no such curve, though single readings can be large; an effect the other way counts as inactive or inconclusive.

SMILES	G9a inh	Sfp PPTase inh	BAZ2B inh	HP1b binding inh	JMJD2A Tudor	L3MBTL1 block
Cc1cc(N2CCC(C)CC2)nc2ccc(NC(=O)Cc3ccccc3Br)cc12	0	-	0	0	0	-
CCN(CC)S(=O)(=O)c1ccc(C(=O)NC(=S)N(CCC#N)Cc2cccnc2)cc1	13µM	0	0	0	0	0
Cc1cccc(CCNC(=O)c2ccc3c(c2)nc2n3CCOC2)c1	0	-	0	0	0	-
C=CCc1cc(Cl)ccc1OCCNCCCOC	20µM	0	0	?	2.5µM	0
O=C1N(c2ccccc2)c2ccccc2C1(Cc1ccncc1)Cc1ccncc1	12.6µM!	0	?	0	0	-
COc1ccc(CNC(=O)CCC2N=C3c4ccccc4N=C(SCc4ccccc4F)N3C2=O)cc1 (centres undefined)	0	-	0	0	0	-
O=c1cc(N2CCNCC2)nc2sc(-c3ccncc3)nn12	-	-	-	-	0	-
CC(=O)N(\C=C/C=C/C=C1\Sc2ccccc2C1=O)c1ccccc1	10µM	0	7.1µM	13µM	7.9µM	-
COCCN(C(=O)CSc1nnc(-c2ccncc2)n1C)c1c(N)n(CC(C)C)c(=O)[nH]c1=O	-	-	-	0	0	-
Cc1cc(C)nc(NS(=O)(=O)c2ccc(NS(=O)(=O)c3ccc(C#N)cc3)cc2)n1	?	0	0	0	0	-
COc1cc(C(c2nnnn2C2CCCC2)N2CCc3ccccc3C2)ccc1O (centres undefined)	1.8µM	18µM	0	?	?	0
COc1ccc(-c2ccc(CCC(=O)O)n2NC(=O)c2cccs2)cc1	14.1µM	0	0	0	0	0[11.4 µM]
O=C(O)c1cccc([N+](=O)[O-])c1C(=O)Nc1nc2ccccc2s1	79µM	0	0	0	0	0
COc1ccc(OC)c(NC(=O)c2ccc3c(c2)c(C)c(C)n3Cc2ccc(F)cc2)c1	?	-	25µM	0	?	-
CC1(C)CCC[C@@]2(C)C1CC[C@@](C)(O)[C@@H]2CC[C@@](C)(O)C1CO1 (some centres undefined)	-	0	-	-	-	-
O=C(Nc1ccc2oc(-c3ccc(Br)cc3)nc2c1)c1cc2ccccc2o1	0	-	0	0	0	-
O=C(NCc1ccccc1)c1cccc(COc2ccc3c(c2)CCC3)c1	0	0	0	0	0	0
Cc1ccc(NC(=O)[C@H](NC(=O)[C@@H]2Cc3ccccc3CN2)c2ccccc2)cc1	-	0	?	0	0	-
COc1cc(C(=O)NCCSc2c(C)[nH]c3ccccc23)cc(OC)c1OC	0	-	0	0	?	-
COc1ccc(CN2CCc3c(c(=O)n4ncc(C(=O)N5CCN(c6ccc(F)cc6)CC5)c4n3C)C2)cc1	0	-	79µM	0	0	-
COc1ccccc1CNC(=O)COC(=O)c1cc(-c2ccco2)nc2ccccc12	12.6µM	?	39.8µM	?	20µM	-
CCCC(C)NC(=O)c1ccc2[nH]c3c(c2c1)CC(C)CC3 (centres undefined)	?	0	0	0	0	0
Cc1nn(-c2ccccc2)c(NC(=O)NS(=O)(=O)c2ccc(Cl)cc2)c1C#N	-	0	-	-	-	-
CNC(=S)NNC(=O)COc1ccccc1C	31.6µM	0	0	0	20µM	0
Cc1noc(C)c1C(=O)N1CCC2(CCCN(C(=O)NC(C)C)C2)CC1	0[12.7 µM]	0	-	-	-	-
SMILES	G9a inh	Sfp PPTase inh	BAZ2B inh	HP1b binding inh	JMJD2A Tudor	L3MBTL1 block
O=C(NCc1ccco1)Nc1ccccc1Cl	0[12.7 µM]	0	0	0	0	0[11.4 µM]
Cn1c(N2CCOCC2)c(/C=N/OC(=O)c2cccnc2Cl)c2ccccc21	?	22.4µM	0	0	0	0
COc1cc2c(cc1OC)CN(Cc1cc(=O)n3cc(C)ccc3n1)CC2	35.5µM	0	0	0	0	0
O=C(O)c1cccc(COc2ccc3c(c2)CCC3)c1	50.1µM	0	0	0	0	22.4µM
COc1ccc(NC(=O)c2cc(C3CC3)nc3c2c(C)nn3-c2ccccc2)cc1OC	0	-	0	0	0	-
CC(C)c1nn2c(=O)cc(COC(=O)c3ccccc3NC(=O)COc3ccccc3)nc2s1	0	-	0	0	0	-
Cc1cc(C)cc(OCC(=O)NCC(c2ccc(Cl)cc2)N2CCCCC2)c1 (centres undefined)	0	-	0	0	0	-
CN(C)S(=O)(=O)c1ccc(C(=O)NCCS(=O)(=O)N2CCN(c3ccccc3)CC2)cc1	0	-	0	0	0	-
Cn1c2cc(S(C)(=O)=O)sc2c2cnn(Cc3ccccc3F)c(=O)c21	-	-	-	-	0	-
O=S(=O)(c1cccs1)N1CN(C2CCCCC2)c2nc3ccccc3nc21	-	0	?	0	?	0
CCc1nc2nc(C)cc(Nc3ccc(OC)cc3)n2n1	0	-	0	0	0	-
O=C(Cn1cc(CN(Cc2ccccc2)Cc2ccccc2)nn1)Nc1cc(C(F)(F)F)ccc1Cl	-	-	-	-	0	-
CS(=O)(=O)N1CCC2(CC1)CN(C(=O)Nc1cccc(C#N)c1)C2	0[12.7 µM]	0	-	-	-	-
CC1CN(CCCCOc2ccc(Cl)c3ccccc23)CC(C)O1 (centres undefined)	-	79µM	?	0	11µM	0
CCn1c2ccccc2c2nnc(SCCN3CCOCC3)nc21	0[0.501 µM]	?	0	0	0	0[2.29 µM]
COc1ccc(SCC(=O)c2cc(C)c(OC(=S)N(C)C)c(C)c2)cc1	40µM	0	0	0	0	-
CN(C)c1ccc(C(CNC(=O)c2ccc(C(C)(C)C)cc2)N2CCOCC2)cc1 (centres undefined)	11.2µM	-	35.5µM	0	?	-
O=S(=O)(c1ccc2c(c1)OCCO2)N1CCN(S(=O)(=O)c2cccc3cccnc23)CC1	-	-	-	-	0	-
NNC1=N[C@H]2CS(=O)(=O)C[C@H]2S1	0	0	0	0	8.91µM	0
O=S(=O)(c1ccc2c(c1)OCO2)N1CCN(S(=O)(=O)c2c(F)cccc2F)CC1	-	-	-	-	0	-
CCn1cc(C(=O)O)c(=O)c2cnc(N3CCN(C(=S)Nc4ccccc4Cl)CC3)nc21	56µM	0	0	0	0	0
O=C(Nc1nnc(-c2ccccc2)s1)c1cccc(S(=O)(=O)N2CCOCC2)c1	?	0	0	0	79.4µM	0
COc1cccc(N2CCN(S(=O)(=O)c3ccc(-c4cc(C(F)(F)F)on4)s3)CC2)c1	0	-	0	0	0	-
O=C(Nc1nnc(-c2ccco2)o1)c1ccc(S(=O)(=O)N2CCCC2)cc1	?	0	-	0	0	-
CCCn1c(Cc2ccccc2)n[nH]c1=S	?	0	0	0	7.1µM	-
